Experimental data as given in the supplement of paper PMC10849652.
About 8,800 targets were measured; listed, in parts, are those with a hit and a random draw of the rest. About 0.5% of all pairs of compound and target were hits. A number with no mark means an inactive call.

Legend:
Assay in all cases: log2 fold change, soluble protein after heating vs DMSO (PISA); higher = thermal stabilisation; K562 lysate, 10 uM; active = over 0.2 and 3.5 SD of the protein, either way, in both replicates (recomputed)
vemurafenib = compound: CCCS(=O)(=O)Nc1ccc(F)c(C(=O)c2c[nH]c3ncc(-c4ccc(Cl)cc4)cc23)c1F [vemurafenib]
In short: (§1)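 K562 pellets were dounce-homogenised in PBS pH 7.4 containing 1 mM MgCl2, and the crude extract, at 1 mg/mL protein, was exposed to 10 μM compound for 30 min. Aliquots were heated for 3 min across 48°C-58°C, pooled, brought to 0.5% NP-40 at 4°C and spun at 21,000xg for 90 min, with the supernatant taken as soluble protein. TMTpro 16plex LC-MS/MS with equalised channel sums quantified that protein. Values are log-two fold changes in thermal stability relative to solvent controls, taken from duplicates.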

[1] = compound: CCCS(=O)(=O)Nc1ccc(F)c(C(=O)c2c[nH]c3ncc(Cl)cc23)c1F
In short: as §1

barasertib = compound: CCN(CCCOc1ccc2c(Nc3cc(CC(=O)Nc4cccc(F)c4)[nH]n3)ncnc2c1)CCOP(=O)(O)O [barasertib]
In short: as §1

[2] = compound: CC[C@@H]1C(=O)N(C)c2cnc(Nc3ccc(C(=O)NC4CCN(C)CC4)cc3OC)nc2N1C1CCCC1
In short: as §1

volasertib = compound: CC[C@@H]1C(=O)N(C)c2cnc(Nc3ccc(C(=O)N[C@H]4CC[C@H](N5CCN(CC6CC6)CC5)CC4)cc3OC)nc2N1C(C)C [volasertib]
In short: as §1

[3] = compound: CCn1c(C(=O)N(C2CC2)C2CC2)cc2c3c(ncn3C)c(Nc3cc(C)n(C)n3)nc21
In short: as §1

[4] = compound: CCn1cc(-c2ccnc3[nH]c(-c4cccc(CN(C)C)c4)cc23)c(-c2ccc(NC(=O)N(C)C)cc2)n1
In short: as §1

[5] = compound: CN1CCC(CNc2ccc3ncc(-c4cccc(OC(F)(F)F)c4)n3n2)CC1
In short: as §1

saracatinib = compound: CN1CCN(CCOc2cc(OC3CCOCC3)c3c(Nc4c(Cl)ccc5c4OCO5)ncnc3c2)CC1 [saracatinib]
In short: as §1

sotrastaurin = compound: CN1CCN(c2nc(C3=C(c4c[nH]c5ccccc45)C(=O)NC3=O)c3ccccc3n2)CC1 [sotrastaurin]
In short: as §1

alvocidib = compound: CN1CC[C@H](c2c(O)cc(O)c3c(=O)cc(-c4ccccc4Cl)oc23)[C@H](O)C1 [alvocidib]
In short: as §1

Tubastatin A = compound: CN1CCc2c(c3ccccc3n2Cc2ccc(C(=O)NO)cc2)C1 [Tubastatin A]
In short: as §1

[6] = compound: CNC(=O)C1=CC=CC=C1NC2=NC(=NC=C2Cl)NC3=C(C=C(C=C3)N4CCOCC4)OC
In short: as §1

defactinib = compound: CNC(=O)c1ccc(Nc2ncc(C(F)(F)F)c(NCc3nccnc3N(C)S(C)(=O)=O)n2)cc1 [defactinib]
In short: as §1

[7] = compound: CNc1nc(-c2ccc3c(N)n[nH]c3c2)cc(N2C[C@@H](C(=O)NC3CCCCC3)CC[C@H]2C)n1
In short: as §1

encorafenib = compound: COC(=O)N[C@@H](C)CNc1nccc(-c2cn(C(C)C)nc2-c2cc(Cl)cc(NS(C)(=O)=O)c2F)n1 [encorafenib]
In short: as §1

[8] = compound: COC(=O)[C@H](CCSC)NC(=O)C1=C(C=C(C=C1)NC[C@H](CS)N)C2=CC=CC=C2
In short: as §1

alisertib = compound: COc1cc(Nc2ncc3c(n2)-c2ccc(Cl)cc2C(c2c(F)cccc2OC)=NC3)ccc1C(=O)O [alisertib]
In short: as §1

[9] = compound: COc1cc2nc(-c3cc(F)ccc3O)nc(N[C@@H]3CNC[C@H]3C(C)(C)O)c2cc1OC
In short: as §1

gefitinib = compound: COc1cc2ncnc(Nc3ccc(F)c(Cl)c3)c2cc1OCCCN1CCOCC1 [gefitinib]
In short: as §1

UniProt P56945, sequence (P56945 whole entry, looked up): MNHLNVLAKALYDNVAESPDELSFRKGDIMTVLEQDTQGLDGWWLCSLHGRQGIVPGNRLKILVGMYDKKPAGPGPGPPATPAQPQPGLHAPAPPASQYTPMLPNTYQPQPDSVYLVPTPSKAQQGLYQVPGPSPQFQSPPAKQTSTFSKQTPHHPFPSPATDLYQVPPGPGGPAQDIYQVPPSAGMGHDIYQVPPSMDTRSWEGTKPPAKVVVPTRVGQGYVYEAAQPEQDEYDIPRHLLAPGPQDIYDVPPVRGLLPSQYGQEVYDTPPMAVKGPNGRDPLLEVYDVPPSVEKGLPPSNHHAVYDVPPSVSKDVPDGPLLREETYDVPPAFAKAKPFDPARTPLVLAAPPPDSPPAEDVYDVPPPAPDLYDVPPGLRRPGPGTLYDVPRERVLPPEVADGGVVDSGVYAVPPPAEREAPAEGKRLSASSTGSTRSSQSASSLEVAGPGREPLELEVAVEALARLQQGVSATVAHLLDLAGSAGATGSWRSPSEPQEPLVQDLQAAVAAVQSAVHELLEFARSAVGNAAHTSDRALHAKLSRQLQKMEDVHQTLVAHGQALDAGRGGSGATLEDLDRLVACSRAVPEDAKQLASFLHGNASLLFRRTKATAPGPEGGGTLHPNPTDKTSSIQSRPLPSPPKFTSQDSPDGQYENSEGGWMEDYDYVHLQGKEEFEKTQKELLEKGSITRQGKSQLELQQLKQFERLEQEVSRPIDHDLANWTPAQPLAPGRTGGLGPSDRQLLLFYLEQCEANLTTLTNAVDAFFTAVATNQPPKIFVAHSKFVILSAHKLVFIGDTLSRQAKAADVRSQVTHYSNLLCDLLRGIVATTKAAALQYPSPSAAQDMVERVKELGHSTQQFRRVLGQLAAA
UniProt Q13555, sequence (Q13555 whole entry, looked up): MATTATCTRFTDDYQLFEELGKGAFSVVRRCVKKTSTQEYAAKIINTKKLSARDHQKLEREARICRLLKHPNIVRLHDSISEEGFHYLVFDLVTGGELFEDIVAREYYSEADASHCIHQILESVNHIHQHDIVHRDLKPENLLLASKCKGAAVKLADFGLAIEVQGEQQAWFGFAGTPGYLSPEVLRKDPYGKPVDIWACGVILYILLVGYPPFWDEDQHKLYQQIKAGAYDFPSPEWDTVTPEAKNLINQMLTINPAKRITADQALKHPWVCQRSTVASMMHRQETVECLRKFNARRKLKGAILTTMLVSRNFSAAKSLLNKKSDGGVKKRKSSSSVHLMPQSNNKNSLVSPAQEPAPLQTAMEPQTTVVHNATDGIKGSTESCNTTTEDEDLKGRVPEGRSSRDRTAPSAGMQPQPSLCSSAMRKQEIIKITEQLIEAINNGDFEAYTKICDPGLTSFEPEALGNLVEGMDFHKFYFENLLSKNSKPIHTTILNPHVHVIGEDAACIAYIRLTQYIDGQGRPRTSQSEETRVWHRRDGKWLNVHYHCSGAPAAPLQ
UniProt O95260, sequence (O95260 whole entry, looked up): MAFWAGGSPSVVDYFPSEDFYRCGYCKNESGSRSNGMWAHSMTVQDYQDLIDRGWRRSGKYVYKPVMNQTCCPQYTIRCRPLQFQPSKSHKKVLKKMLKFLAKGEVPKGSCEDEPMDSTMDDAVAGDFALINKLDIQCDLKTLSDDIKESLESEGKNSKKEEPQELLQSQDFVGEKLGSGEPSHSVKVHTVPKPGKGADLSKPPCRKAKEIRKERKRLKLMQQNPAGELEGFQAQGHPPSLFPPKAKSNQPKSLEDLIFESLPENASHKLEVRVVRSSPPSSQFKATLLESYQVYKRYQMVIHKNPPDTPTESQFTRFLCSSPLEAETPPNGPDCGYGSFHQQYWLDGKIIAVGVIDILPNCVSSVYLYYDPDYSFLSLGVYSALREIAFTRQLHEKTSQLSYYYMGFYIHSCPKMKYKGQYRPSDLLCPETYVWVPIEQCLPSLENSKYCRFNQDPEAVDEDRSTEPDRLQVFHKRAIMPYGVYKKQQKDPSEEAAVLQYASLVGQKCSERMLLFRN
UniProt Q8N960, sequence (Q8N960 whole entry, looked up): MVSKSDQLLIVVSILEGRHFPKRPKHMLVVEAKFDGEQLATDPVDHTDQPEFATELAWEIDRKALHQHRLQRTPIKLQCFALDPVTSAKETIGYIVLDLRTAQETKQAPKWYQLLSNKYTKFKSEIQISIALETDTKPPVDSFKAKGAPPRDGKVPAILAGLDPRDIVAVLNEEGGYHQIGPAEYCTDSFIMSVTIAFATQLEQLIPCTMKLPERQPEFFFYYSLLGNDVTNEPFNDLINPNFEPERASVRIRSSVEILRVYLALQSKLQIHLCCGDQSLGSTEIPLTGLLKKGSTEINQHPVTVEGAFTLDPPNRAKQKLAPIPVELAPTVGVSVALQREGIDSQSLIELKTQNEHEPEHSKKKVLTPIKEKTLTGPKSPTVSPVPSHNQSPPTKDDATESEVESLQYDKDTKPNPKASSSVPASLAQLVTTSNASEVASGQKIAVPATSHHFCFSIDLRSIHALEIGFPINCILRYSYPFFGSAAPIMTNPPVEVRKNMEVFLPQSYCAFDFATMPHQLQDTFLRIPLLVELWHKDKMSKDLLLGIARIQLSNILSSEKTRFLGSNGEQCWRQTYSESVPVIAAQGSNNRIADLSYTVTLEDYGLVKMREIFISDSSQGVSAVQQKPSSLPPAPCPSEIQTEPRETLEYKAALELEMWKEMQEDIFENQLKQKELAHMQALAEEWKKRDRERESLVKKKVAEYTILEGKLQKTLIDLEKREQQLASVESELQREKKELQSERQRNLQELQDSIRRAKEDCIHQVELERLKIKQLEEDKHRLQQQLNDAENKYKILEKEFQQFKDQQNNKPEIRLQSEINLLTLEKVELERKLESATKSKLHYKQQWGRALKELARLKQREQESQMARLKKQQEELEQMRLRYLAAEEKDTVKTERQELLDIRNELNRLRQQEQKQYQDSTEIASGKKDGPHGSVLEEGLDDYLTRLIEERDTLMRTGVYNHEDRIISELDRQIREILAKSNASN
UniProt Q9NSG2, sequence (Q9NSG2 whole entry, looked up): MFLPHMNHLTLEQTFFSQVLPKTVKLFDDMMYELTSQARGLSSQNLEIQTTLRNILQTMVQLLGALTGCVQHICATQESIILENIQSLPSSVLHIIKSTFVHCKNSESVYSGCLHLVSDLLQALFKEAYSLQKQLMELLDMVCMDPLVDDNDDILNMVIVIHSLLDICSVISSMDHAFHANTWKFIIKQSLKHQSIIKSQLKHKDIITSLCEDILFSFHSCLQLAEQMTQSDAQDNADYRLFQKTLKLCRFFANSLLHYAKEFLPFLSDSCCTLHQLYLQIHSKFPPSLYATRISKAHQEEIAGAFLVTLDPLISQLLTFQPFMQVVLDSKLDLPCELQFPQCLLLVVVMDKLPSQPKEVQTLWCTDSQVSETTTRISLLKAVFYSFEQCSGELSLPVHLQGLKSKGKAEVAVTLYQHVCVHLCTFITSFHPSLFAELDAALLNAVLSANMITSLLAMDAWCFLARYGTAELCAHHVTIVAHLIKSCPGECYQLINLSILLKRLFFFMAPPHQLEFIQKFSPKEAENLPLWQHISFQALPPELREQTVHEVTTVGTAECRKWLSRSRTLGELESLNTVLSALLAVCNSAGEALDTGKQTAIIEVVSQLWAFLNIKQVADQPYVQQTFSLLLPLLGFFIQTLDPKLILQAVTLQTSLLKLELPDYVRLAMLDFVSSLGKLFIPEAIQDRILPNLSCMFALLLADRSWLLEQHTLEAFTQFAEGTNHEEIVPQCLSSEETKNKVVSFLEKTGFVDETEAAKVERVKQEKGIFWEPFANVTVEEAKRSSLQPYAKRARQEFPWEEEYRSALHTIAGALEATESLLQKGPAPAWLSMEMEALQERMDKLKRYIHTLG
UniProt P15313, sequence (P15313 whole entry, looked up): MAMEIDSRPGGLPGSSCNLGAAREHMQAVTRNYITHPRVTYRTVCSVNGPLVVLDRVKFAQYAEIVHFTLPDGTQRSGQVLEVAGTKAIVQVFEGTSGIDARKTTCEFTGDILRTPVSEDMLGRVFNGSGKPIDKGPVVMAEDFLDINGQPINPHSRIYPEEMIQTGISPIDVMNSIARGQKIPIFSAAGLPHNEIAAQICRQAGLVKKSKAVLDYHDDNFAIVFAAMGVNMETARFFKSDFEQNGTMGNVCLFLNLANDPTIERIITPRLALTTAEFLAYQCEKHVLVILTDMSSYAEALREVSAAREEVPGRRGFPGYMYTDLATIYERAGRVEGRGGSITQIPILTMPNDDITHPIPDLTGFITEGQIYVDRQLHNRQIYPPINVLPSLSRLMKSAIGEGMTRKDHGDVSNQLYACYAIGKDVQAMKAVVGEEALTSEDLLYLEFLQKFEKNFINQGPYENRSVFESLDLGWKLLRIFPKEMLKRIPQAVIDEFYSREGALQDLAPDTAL
UniProt O43709, sequence (O43709 whole entry, looked up): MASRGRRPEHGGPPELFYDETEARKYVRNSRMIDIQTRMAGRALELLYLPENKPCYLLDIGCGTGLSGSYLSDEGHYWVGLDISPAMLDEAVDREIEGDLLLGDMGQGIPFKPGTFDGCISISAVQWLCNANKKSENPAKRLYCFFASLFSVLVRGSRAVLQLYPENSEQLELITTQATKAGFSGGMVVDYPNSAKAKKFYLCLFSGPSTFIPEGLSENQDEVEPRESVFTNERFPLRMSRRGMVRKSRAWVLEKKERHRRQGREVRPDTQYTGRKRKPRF
UniProt P55211, sequence (P55211 whole entry, looked up): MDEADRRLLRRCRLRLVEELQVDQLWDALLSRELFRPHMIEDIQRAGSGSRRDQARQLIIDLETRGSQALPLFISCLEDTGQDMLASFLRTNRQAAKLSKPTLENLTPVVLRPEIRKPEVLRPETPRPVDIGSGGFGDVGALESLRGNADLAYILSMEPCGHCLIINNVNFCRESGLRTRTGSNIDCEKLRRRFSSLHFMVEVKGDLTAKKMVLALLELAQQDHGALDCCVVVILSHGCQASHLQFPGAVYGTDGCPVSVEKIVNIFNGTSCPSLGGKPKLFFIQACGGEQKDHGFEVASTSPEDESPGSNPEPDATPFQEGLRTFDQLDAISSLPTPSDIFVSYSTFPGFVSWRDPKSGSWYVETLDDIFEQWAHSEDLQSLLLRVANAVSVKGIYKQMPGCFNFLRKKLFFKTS

Row | Target | log2 fold change (vemurafenib) | log2 fold change [1] | log2 fold change (barasertib) | log2 fold change [2] | log2 fold change (volasertib) | log2 fold change [3] | log2 fold change [4] | log2 fold change [5] | log2 fold change (saracatinib) | log2 fold change (sotrastaurin) | log2 fold change (alvocidib) | log2 fold change (Tubastatin A) | log2 fold change [6] | log2 fold change (defactinib) | log2 fold change [7] | log2 fold change (encorafenib) | log2 fold change [8] | log2 fold change (alisertib) | log2 fold change [9] | log2 fold change (gefitinib)
1 | BCAR1 isoform 6 (UniProt P56945) | 0.038 | 0.018 | 0.015 | -0.065 | -0.018 | -0.003 | 0.064 | -0.012 | 0.032 | -0.038 | 0.074 | -0.009 | 0.009 | -0.032 | 0.012 | 0.018 | 0.014 | 0.009 | 0.08 | 0.065
2 | CAMK2G isoform 8 (UniProt Q13555) | 0.067 | -0.03 | 0.058 | 0.102 | -0.033 | -0.079 | -0.001 | 0.022 | 0.086 | 0.345 (active) | 0.334 (active) | -0.098 | 0.223 | 0.006 | 0.034 | -0.199 | -0.007 | -0.013 | 0.144 | -0.013
3 | BUD23 isoform 3 (UniProt O43709) | 0.01 | 0.017 | 0.038 | -0.006 | -0.029 | -0.104 | -0.341 (active) | 0.193 | 0.019 | 0.017 | -0.126 | 0.14 | 0.026 | -0.046 | -0.052 | -0.017 | 0.036 | 0.082 | 0.085 | 0.054
4 | ATE1 isoform 2 (UniProt O95260) | 0.118 | -0.006 | 0.069 | 0.019 | -0.013 | 0.014 | 0.032 | 0.126 | 0.006 | -0.016 | -0.116 | -0.008 | 0.036 | 0 | 0.038 | -0.013 | 0.109 | 0.021 | 0.004 | -0.038
5 | C1orf112 (UniProt Q9NSG2) | 0 | 0.006 | -0.04 | -0.065 | 0.034 | 0.037 | 0.171 | -0.059 | 0.065 | 0.025 | -0.247 | -0.181 | 0.077 | 0.038 | -0.082 | 0.037 | 0.096 | -0.032 | -0.046 | -0.004
6 | CASP9 (UniProt P55211) | -0.017 | 0.001 | -0.002 | 0.025 | 0.029 | -0.061 | -0.013 | 0.005 | 0.003 | 0.045 | -0.01 | -0.043 | -0.021 | 0.039 | -0.014 | 0.023 | -0.077 | 0.014 | 0.017 | 0.052
7 | CEP120 (UniProt Q8N960) | 0.052 | -0.098 | 0.033 | -0.411 | 0.029 | -0.134 | -0.233 | 0.119 | 0.008 | 0.034 | -0.046 | 0.098 | -0.096 | -0.025 | 0.273 | 0.065 | -0.117 | 0.141 | 0.038 | 0.119
8 | ATP6V1B1 (UniProt P15313) | -0.009 | -0.013 | -0.012 | 0.016 | 0.03 | 0.006 | -0.288 (active) | 0.158 | -0.006 | 0.006 | -0.118 | 0.095 | 0.018 | -0.005 | 0.031 | -0.032 | 0.017 | 0.023 | 0.009 | -0.033
